Test [1] addresses Bile acid receptor (Homo sapiens) (UniProt Q96RI1). The experiment in a line: qHTS assay for small molecule agonists of farnesoid X receptor signaling (AID 588527).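 Further: series mostly up to about 77 µM; 0% = vehicle basal and 100% = reference agonist.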 The following applies: HEK293T FXR-UAS-bla, beta-lactamase ratio, 16 h; activation: stronger effect = higher value. Put shortly: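 Read-out: beta-lactamase reporter fluorescence with CCF4 substrate in GeneBLAzer FXR-UAS-bla HEK293T cells, after 16 h compound exposure at 37 C. Response scaled between DMSO basal (0%) and chenodeoxycholic acid at 100 uM (100%).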
A general note: qHTS replaces the single test concentration by a dilution series.

Test [2] deals with Glucocorticoid receptor (Homo sapiens) (UniProt P04150). The experiment in a line: qHTS assay for small molecule agonists of glucocorticoid receptor signaling (AID 588532; active means well fitted curve in the direction sought with a large enough effect in the signal ratio, with a control signal flat; the % refers to the signal ratio;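 further: 100% = dexamethasone at 0.1 µM and 0% = DMSO only wells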). The settings on record: HeLa MMTV-bla, beta-lactamase ratio, agonist, 18 h; activation: stronger effect = higher value, percent of dexamethasone control, DMSO zero. An outline of the steps: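 Quantitative HTS using CellSensor MMTV-bla HeLa cells in charcoal/dextran-treated serum; compounds tested up to 92 uM. After 18 h at 37 C, CCF4 dye reported reporter induction.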

Test [3] is described as follows: qHTS assay for small molecule antagonists of peroxisome proliferator-activated receptor delta signaling (AID 588535).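 Further: cells co-treated with a PPAR-delta agonist as stimulator during compound exposure.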 The settings on record: HEK293T PPARd-UAS-bla, beta-lactamase FRET ratio, 18 h; 460 nm channel. Put shortly:
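HEK293T PPAR-delta-UAS-bla cells, 4000/well, 2% charcoal/dextran FBS; 5 h 37 C; cpd titration; 18 h 37 C; CCF4 2 h RT; FI 460/530 nm; Hill fit → IC50, efficacy.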

The target of test [4] is Vitamin D3 receptor (Homo sapiens) (UniProt P11473). The test can be described thus: qHTS assay for small molecule antagonists of vitamin D receptor signaling (AID 588541).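 Further: receptor activated by calcitriol during compound treatment; series mostly up to about 77 µM; on the % scale 0 is the no-effect control and ±100 the full control effect.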 An outline of the steps: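 Antagonist-mode beta-lactamase reporter assay: HEK293T VDR-UAS-bla cells were exposed to titrated compound alongside 1-alpha,25-dihydroxyvitamin D3 at 3 nM final for 16 h. Values were normalized to the 50 nM agonist control and DMSO basal, with IC50 and efficacy from Hill equation fits.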

Test [5] has as its target Thyroid hormone receptor beta (Homo sapiens) (UniProt P10828). The test can be described thus: qHTS assay for small molecule agonists of thyroid hormone receptor beta signaling (AID 588545).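 Further: 0% = DMSO only and 100% = 10 nM T3.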 Put shortly:
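Beta-lactamase reporter activity under TR response element control is measured in HEK 293 cells after 18 hrs compound exposure. Signal is ratiometric CCF4 fluorescence, 460/530 nm.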

Test [6] is described as follows: qHTS assay for small molecule antagonists of retinoid X receptor alpha signaling (AID 588546; active means well fitted inhibition curve with a large enough effect in the signal ratio, with a control signal flat, not every such curve was filed as active; the % refers to the signal ratio;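 further: cells stimulated with 9-cis-retinoic acid as agonist; on the % scale 0 is the no-effect control and ±100 the full control effect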). The settings on record: HEK293T RXRa-UAS-bla, beta-lactamase ratio, antagonist mode; measured here: W530 green channel, cytotoxicity proxy. Put shortly:
(§1)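 Beta-lactamase reporter inhibition, read as CCF4 fluorescence ratio (ex 405, em 460/530 nm) after 2 h at RT. HEK293T UAS-bla cells, 2500/well, were stimulated with 9-cis-RA at 500 or 100 nM final alongside test compound for 18 h at 37 C.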

Test [7] addresses Retinoic acid receptor RXR-alpha (Homo sapiens) (UniProt P19793). The test is described as above. The following applies: HEK293T RXRa-UAS-bla, beta-lactamase ratio, antagonist mode. An outline of the steps: as §1
Test [8] deals with Thyroid hormone receptor beta (Homo sapiens) (UniProt P10828). The test can be described thus: qHTS assay for small molecule antagonists of thyroid hormone receptor beta signaling (AID 588547; active means well fitted inhibition curve with a large enough effect in the signal ratio, with a control signal flat, not every such curve was filed as active; the % refers to the signal ratio;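 further: cells stimulated with 0.4 nM T3 agonist during compound exposure; series mostly up to about 77 µM; on the % scale 0 is the no-effect control and ±100 the full control effect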). The following applies: TR-UAS-bla HEK293, beta-lactamase ratio, antagonist mode, 18 h. An outline of the steps:
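Inhibition of T3-driven (0.4nM final) beta-lactamase reporter activity was measured over 0.59 nM to 92 uM compound after 18 h at 37 C. The cells were GripTite HEK293 TR-UAS-bla in charcoal/dextran-stripped serum, with CCF4 ratio read-out and IC50 from Hill fits.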

Test [9] can be described thus: qHTS assay for small molecule activators of the p53 signaling pathway (AID 651743; active means well fitted activation curve with a large enough effect in the signal ratio, not every such curve was filed as active; the % refers to the signal ratio; further: potency means the concentration at half of the fitted maximal effect; on activation: series mostly up to about 92 µM; % of control where 0% means no effect). The following applies: HCT-116 p53RE-bla, beta-lactamase FRET ratio, 16 h; activation: stronger effect = higher value. An outline of the steps:
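Read-out is fluorescence intensity from the LiveBLAzer B/G FRET substrate, added for 2 hours at room temperature after HCT-116 p53RE-bla cells had been incubated with compounds for 16 hours at 37 C.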

The nature of test [10]: qHTS assay for small molecule activators of the nuclear factor-kappa B (NF-kB) signaling pathway (AID 651749; active means well fitted activation curve with a large enough effect in the signal ratio; the % refers to the signal ratio; further: series mostly up to about 77 µM; % of control where 0% means no effect). The settings on record: NF-kB-bla ME-180 cells, beta-lactamase FRET ratio, 16 h; activation: stronger effect = higher value. An outline of the steps: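 Readout: beta-lactamase reporter driven by an NF-kB response element, detected fluorescently as loss of FRET. Cells were the ME-180 line, treated 16 hr at 37C with pin-transferred compound.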

A short description of test [11]: qHTS assay for small molecule agonists of the antioxidant response element (ARE) signaling pathway measured by Nrf2-dependant transcriptional activity (AID 720636; active means well fitted curve in the direction sought with a large enough effect in the repeat runs; an effect the other way counts as inactive or inconclusive; further: potency means the concentration at half of the fitted maximal effect; on activation: % of control where 0% means no effect). An outline of the steps: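 ARE-luc HepG2 cells carrying an Nrf2-responsive luciferase reporter were plated in medium with 1% dialyzed FBS, left 6 hr at 37 C to attach, then exposed to compound for 16 hr. Luciferase luminescence was read after ONE-Glo addition.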

Test [12] in a line: qHTS assay for cell viability of the p53RE-bla HCT-116 cell line (AID 743292; active means well fitted curve in the direction sought with a large enough effect; an effect the other way counts as inactive or inconclusive; further: nearly all actives have a fitted effect of over 55% in size; further: potency means the concentration at half of the fitted maximal effect). An outline of the steps:
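CellSensor p53RE-bla HCT-116 cells, 4,000/well, preincubated 5 h at 37 C, then exposed to compounds in DMSO for 16 h at 37 C. Viability read as CellTiter-Glo luminescence (intracellular ATP) after 30 min at room temperature.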

The target of test [13] is Peroxisome proliferator-activated receptor delta (Homo sapiens) (UniProt Q03181). The experiment in a line: qHTS assay for small molecule agonists of peroxisome proliferator-activated receptor delta signaling (AID 588534).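 Further: 0% = DMSO basal wells and 100% = positive control agonist at 10 µM.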 Put shortly:
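Cells carrying a PPAR-delta beta-lactamase reporter were treated with compounds for 18 h at 37 °C in agonist mode. CCF4 fluorescence was read after 2 h; EC50 and efficacy from Hill fits.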

The target of test [14] is Retinoic acid receptor RXR-alpha (Homo sapiens) (UniProt P19793). The test can be described thus: qHTS assay for small molecule agonists of retinoid X receptor alpha signaling (AID 588544).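 Further: 0% = DMSO basal wells and 100% = reference agonist.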
Test [15] is described as follows: qHTS assay for environmental chemicals that activate the Aryl hydrocarbon Receptor (AhR) signaling pathway (AID 651777; active means well fitted curve in the direction sought with a large enough effect; an effect the other way counts as inactive or inconclusive; further: % of control where 0% means no effect; nearly all actives have a fitted effect of over 15% in size). The settings on record: 1A2-DRE human hepatoma cells, luciferase, 24 h; activation: stronger effect = higher value. An outline of the steps:
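Human hepatoma 1A2-DRE cells, stably carrying a dioxin response element and CYP1A2 promoter driving luciferase, were exposed to compounds for 24 hr at 37 C and 5% CO2. Luciferase signal was then read after 30 min One-Glo at room temperature.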

Test [16] can be described thus: qHTS assay for small molecule agonists of the antioxidant response element (ARE) signaling pathway measured by Nrf2-dependant transcriptional activity - cell viability counter screen (AID 720653; active means well fitted curve in the direction sought with a large enough effect in the repeat runs; an effect the other way counts as inactive or inconclusive; further: on the % scale 0 is the no-effect control and ±100 the full control effect). The settings on record: ARE-bla HepG2 viability, CellTiter-Glo ATP luminescence, 16 h; max response: stronger effect = lower value. An outline of the steps: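 Cytotoxicity counter screen: intracellular ATP quantified by CellTiter-Glo luminescence in the same ARE-bla HepG2 plates, after 16 h compound exposure and a 2 h beta-lactamase substrate step.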

A short description of test [17]: qHTS assay for cell viability of HEK293 cells (AID 743288; active means well fitted curve in the direction sought with a large enough effect; an effect the other way counts as inactive or inconclusive; further: nearly all actives have a fitted effect of over 50% in size; further: potency means the concentration at half of the fitted maximal effect). The following applies: ATP luminescence (CellTiter-Glo), 18 h; max response: stronger effect = lower value. Put shortly:
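Environmental chemicals tested in qHTS format against parental HEK293 cells; 18 h treatment, 37 C; read-out ATP luminescence (CellTiter-Glo), 30 min RT development.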

Test [18] addresses Vitamin D3 receptor (Homo sapiens) (UniProt P11473). The experiment in a line: qHTS assay for small molecule agonists of vitamin D receptor signaling (AID 588543).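 Further: 0% = DMSO basal and 100% = reference agonist control.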 An outline of the steps:
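β-lactamase reporter, VDR-UAS-bla HEK293T, agonist mode. Cells plated 5 h at 37 °C, compound titration 16 h at 37 °C, CCF4 dye 2 h RT, ratio 460/530 nm. Hill fit → EC50, efficacy vs 50 nM 1α,25-(OH)2D3.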

For test [19], the target named is Peroxisome proliferator-activated receptor alpha (Homo sapiens) (UniProt Q07869). The experiment in a line: qHTS assay for small molecule agonists of the peroxisome proliferator-activated receptor alpha (PPARalpha) signaling pathway (AID 651778; active means well fitted curve in the direction sought with a large enough effect; an effect the other way counts as inactive or inconclusive; further: % of control where 0% means no effect). The following applies: PathHunter PPARalpha complementation, chemiluminescence, 6 h; max response: stronger effect = higher value. An outline of the steps: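 Chemiluminescence from complemented enzyme reported PPARalpha activation in cells after 6 hr of compound treatment at 37 C. The detection reagent was incubated for 60 min at room temperature, and compounds were scored as agonists.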

The values below come from PubChem BioAssay (NCATS).

Records with an inconclusive call do not appear. Calls of active or inactive are those of the source. Unless noted, the call rests on the fitted dose curve.

Retinoic acid receptor RXR-alpha (Homo sapiens), sequence (P19793 whole entry, looked up): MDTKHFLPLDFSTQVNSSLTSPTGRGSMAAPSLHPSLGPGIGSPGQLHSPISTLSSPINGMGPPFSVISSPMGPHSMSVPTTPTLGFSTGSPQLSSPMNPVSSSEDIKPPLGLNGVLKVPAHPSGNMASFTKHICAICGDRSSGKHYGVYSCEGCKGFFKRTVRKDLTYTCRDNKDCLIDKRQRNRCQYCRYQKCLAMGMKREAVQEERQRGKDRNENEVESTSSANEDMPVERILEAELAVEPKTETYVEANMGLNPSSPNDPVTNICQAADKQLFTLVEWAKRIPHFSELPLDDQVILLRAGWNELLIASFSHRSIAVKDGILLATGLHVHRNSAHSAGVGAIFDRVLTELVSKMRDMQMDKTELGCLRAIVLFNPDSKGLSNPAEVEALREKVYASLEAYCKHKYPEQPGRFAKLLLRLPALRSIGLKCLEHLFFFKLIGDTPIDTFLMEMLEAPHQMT
Peroxisome proliferator-activated receptor alpha (Homo sapiens), sequence (Q07869 whole entry, looked up): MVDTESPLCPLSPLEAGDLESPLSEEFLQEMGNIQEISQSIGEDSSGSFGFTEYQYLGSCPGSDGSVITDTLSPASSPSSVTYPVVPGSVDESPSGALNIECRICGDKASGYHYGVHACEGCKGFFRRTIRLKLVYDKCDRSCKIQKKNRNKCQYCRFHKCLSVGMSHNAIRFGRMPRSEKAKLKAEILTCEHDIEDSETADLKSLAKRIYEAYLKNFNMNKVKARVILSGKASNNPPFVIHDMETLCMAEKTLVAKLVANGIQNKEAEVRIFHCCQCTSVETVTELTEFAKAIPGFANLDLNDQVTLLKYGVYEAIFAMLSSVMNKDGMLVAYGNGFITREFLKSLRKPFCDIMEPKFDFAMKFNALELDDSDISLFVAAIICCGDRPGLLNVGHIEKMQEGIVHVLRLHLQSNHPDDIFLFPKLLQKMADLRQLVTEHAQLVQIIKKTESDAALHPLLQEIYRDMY
Vitamin D3 receptor (Homo sapiens), sequence (P11473 whole entry, looked up): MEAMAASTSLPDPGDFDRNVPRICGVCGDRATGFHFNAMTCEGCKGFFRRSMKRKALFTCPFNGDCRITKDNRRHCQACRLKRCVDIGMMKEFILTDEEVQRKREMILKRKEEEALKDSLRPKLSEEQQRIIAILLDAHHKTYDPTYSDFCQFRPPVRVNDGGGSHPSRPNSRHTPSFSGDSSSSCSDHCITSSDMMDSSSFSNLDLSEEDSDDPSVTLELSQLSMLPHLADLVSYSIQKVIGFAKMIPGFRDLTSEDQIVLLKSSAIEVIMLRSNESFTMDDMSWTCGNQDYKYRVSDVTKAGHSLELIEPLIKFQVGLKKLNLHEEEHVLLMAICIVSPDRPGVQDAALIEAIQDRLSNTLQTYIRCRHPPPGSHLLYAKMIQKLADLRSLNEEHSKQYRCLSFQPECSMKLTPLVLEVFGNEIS
Thyroid hormone receptor beta (Homo sapiens), sequence (P10828 whole entry, looked up): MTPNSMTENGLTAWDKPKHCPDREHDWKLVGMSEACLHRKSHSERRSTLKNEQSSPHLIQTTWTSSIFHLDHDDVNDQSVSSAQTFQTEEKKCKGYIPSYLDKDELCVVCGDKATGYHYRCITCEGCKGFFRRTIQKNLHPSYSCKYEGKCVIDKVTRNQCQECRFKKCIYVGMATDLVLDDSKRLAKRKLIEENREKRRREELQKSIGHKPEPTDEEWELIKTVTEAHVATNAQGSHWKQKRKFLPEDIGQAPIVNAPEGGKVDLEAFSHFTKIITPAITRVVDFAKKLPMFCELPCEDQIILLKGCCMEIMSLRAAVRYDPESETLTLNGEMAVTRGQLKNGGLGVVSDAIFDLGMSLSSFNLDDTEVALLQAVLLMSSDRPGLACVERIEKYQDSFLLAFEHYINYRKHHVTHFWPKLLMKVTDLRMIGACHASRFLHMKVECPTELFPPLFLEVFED
Bile acid receptor (Homo sapiens), sequence (Q96RI1 whole entry, looked up): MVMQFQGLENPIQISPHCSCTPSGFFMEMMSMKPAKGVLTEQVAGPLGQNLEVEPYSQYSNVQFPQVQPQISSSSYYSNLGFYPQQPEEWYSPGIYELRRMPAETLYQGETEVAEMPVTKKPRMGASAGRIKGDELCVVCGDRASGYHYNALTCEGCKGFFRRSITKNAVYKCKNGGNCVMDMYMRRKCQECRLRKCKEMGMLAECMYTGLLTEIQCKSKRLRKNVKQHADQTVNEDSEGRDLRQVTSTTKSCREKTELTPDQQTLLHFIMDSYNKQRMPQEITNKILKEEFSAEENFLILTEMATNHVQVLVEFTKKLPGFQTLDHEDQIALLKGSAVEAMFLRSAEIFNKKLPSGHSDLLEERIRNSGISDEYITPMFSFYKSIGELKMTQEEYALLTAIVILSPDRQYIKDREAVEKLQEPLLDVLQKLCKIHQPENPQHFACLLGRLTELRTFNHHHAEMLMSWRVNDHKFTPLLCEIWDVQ
Glucocorticoid receptor (Homo sapiens), sequence (P04150 whole entry, looked up): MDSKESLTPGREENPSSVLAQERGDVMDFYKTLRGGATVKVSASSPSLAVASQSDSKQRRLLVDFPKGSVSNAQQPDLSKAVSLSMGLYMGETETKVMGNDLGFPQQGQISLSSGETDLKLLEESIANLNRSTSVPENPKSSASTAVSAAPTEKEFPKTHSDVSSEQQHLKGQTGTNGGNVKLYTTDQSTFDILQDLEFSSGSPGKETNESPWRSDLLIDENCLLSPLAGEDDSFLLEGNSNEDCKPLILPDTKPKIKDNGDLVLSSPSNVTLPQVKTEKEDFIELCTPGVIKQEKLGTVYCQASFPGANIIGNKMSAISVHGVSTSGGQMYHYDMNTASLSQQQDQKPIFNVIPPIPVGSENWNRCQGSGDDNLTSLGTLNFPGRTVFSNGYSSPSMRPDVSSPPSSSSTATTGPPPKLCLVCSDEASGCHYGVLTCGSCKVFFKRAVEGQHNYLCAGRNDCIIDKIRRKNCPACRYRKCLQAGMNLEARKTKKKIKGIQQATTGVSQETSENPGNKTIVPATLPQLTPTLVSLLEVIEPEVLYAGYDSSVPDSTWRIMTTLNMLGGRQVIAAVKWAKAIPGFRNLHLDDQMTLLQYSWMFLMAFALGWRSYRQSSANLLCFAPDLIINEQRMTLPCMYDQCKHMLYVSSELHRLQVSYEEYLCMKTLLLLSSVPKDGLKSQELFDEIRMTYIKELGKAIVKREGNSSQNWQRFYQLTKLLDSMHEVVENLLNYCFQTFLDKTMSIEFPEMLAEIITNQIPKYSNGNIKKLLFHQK
Peroxisome proliferator-activated receptor delta (Homo sapiens), sequence (Q03181 whole entry, looked up): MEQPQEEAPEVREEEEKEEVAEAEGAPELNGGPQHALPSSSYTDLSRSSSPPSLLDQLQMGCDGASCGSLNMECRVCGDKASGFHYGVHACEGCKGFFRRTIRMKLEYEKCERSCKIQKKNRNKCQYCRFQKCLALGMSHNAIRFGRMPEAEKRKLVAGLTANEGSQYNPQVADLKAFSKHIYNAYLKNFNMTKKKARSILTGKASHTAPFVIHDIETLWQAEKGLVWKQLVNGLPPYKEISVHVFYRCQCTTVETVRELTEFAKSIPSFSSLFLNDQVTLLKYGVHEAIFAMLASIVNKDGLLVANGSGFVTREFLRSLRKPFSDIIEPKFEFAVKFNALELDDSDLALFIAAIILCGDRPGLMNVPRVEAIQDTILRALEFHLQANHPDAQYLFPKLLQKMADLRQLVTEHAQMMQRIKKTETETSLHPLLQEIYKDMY

`CCC(C)c1cc([N+](=O)[O-])cc([N+](=O)[O-])c1O` (stereo not given): the activation was 4.38% (inactive) in test [1], -12.7% (inactive) in test [2] and -0.876% (inactive) in test [10]. The figures for the max response in test [3], in [6] and in [7] were 0.93%, -3.63% and 15.9% (inactive), respectively. In addition, the Potency result in test [4], in test [5], in test [11] and in test [12] was “inactive” each time. Further, the activity change % (negative = inhibition) in test [8] was -14.7% (inactive). Besides, the Potency in test [9] was 6.31 µM (active).
Consider `O=C(O)[C@@H]1[C@H](C(=O)O)[C@@]2(Cl)C(Cl)=C(Cl)[C@]1(Cl)C2(Cl)Cl`, for which the activation in [1] was 7.2% (inactive); in test [2], -1.44% (inactive); in [9], -1.67% (inactive); in test [10] it was -0.556% (inactive); in [15], 1.48% (inactive). The compound was called inactive in [13]. Further, the figures for the max response in [3], in test [16] and in test [17] were 2.51%, -22.8% (inactive) and -18.3% (inactive), respectively. Further, the Potency entry in [14], in [5], in [11] and in test [12] was “inactive” in each case.
Take `CSC1=N[C@@](C)(c2ccccc2)C(=O)N1Nc1ccccc1`: the figures for the activation in test [1], in test [2] and in test [15] were 1.54% (inactive), 0.812% (inactive) and -5.24% (inactive), respectively. Also, the compound was classed as inactive in test [13] and in test [18]. Also, the Potency entry in test [14], in test [5], in test [11] and in test [12] was “inactive” each time. Also, in [8], the activity change % (negative = inhibition) is -28.6% (inactive). For the same compound, the max response in test [19] was -0.163% (inactive); in [17], -18% (inactive).
In the case of `OCC(CO)(CO)COCC(CO)(CO)CO`, in test [1], the activation was -6.39% (inactive).
For `C1CCOC1`, the activation in test [1] was -4.53% (inactive).
The same measure, in the same setting: as for `CCOC(=O)C(C)Oc1ccc(Oc2cnc3cc(Cl)ccc3n2)cc1` (stereo not given), the figure is -3.91% (inactive).
`Nc1ccccc1[N+](=O)[O-]`: the activation in [1] was -3.44% (inactive).
On to `C1CC[CH]([Sn]([CH]2CCCCC2)[CH]2CCCCC2)CC1`, for which the activation in test [1] is 0.852% (inactive); in [2] it was -10.4% (inactive); in test [9], -8.17% (inactive); in test [15], 3.62% (inactive). The Potency result in test [5] is “inactive”. Besides, in test [19], the max response was -0.731% (inactive). The results for the Potency in test [11], in test [17] and in test [12] were 13.7 µM (active), 31.6 µM (active) and 39.8 µM (active), respectively.
`O=P(Oc1ccccc1)(Oc1ccccc1)Oc1ccccc1`: the activation is 1.95% (inactive) in test [1]; 6.86% (inactive) in [2]; -5.18% (inactive) in [9]; -2% (inactive) in test [10]; 2.98% (inactive) in test [15]. Besides, the compound was called inactive in [13] and in test [18]. For the same compound, the max response in test [3] was 29%; in test [6], 0.157%; in test [7], -15.3% (inactive); in [19] it was -0.776% (inactive); in test [16], -2.38% (inactive); in [17], -15.7% (inactive). Moreover, the Potency result in test [4], in [5], in [11] and in test [12] was “inactive” in each case. Besides, in test [8], the activity change % (negative = inhibition) is -5.53% (inactive).
With `CC(C)(C)c1ccc(O)c(C(C)(C)C)c1`, the activation in test [1] is 3.24% (inactive).
As for `CCCCCCCCCC[N+](C)(C)Cc1ccccc1`, the activation in test [1] was 3.15% (inactive).
